Assay in all cases: NCI-60 one-dose screen, 48 h (100 = growth as untreated, 0 = no growth, -100 = all killed)
One assay deals with SK-MEL-2 melanoma. The conditions noted are these: 10 µM unless noted.
The next assay deals with EKVX NSCLC. Particulars: 10 µM unless noted.
The test system of another assay is SN12C renal. Particulars: 10 µM unless noted.
The test system of the next assay is TK-10 renal. The conditions noted are these: 10 µM unless noted.
The next assay has as its system ACHN renal. The conditions noted are these: 10 µM unless noted.
A further assay has as its system CAKI-1 renal. The conditions noted are these: 10 µM.
The subject of the next assay is A498 renal. The conditions noted are these: 10 µM unless noted.
The test system of another assay is CCRF-CEM leukemia. The conditions noted are these: 10 µM unless noted.
In another assay the test system is MOLT-4 leukemia. The conditions noted are these: 10 µM unless noted.
A further assay relates to SR leukemia. Particulars: 10 µM unless noted.
For a further assay, the system named is OVCAR-8 ovarian. The conditions noted are these: 10 µM unless noted.
The test system of another assay is OVCAR-5 ovarian. The conditions noted are these: 10 µM unless noted.
For a further assay, the system named is OVCAR-4 ovarian. Particulars: 10 µM unless noted.
A further assay relates to SK-OV-3 ovarian. The conditions noted are these: 10 µM unless noted.
A further assay concerns IGROV1 ovarian. The conditions noted are these: 10 µM unless noted.
In another assay the test system is OVCAR-3 ovarian. The conditions noted are these: 10 µM unless noted.
A further assay relates to HS 578T breast. Particulars: 10 µM unless noted.
The test system of the next assay is UO-31 renal. Particulars: 10 µM unless noted.
The next assay concerns RPMI-8226 leukemia. The conditions noted are these: 10 µM unless noted.
For a further assay, the system named is NCI/ADR-RES ovarian. The conditions noted are these: 10 µM unless noted.

About 83,000 compounds went through this panel and 20% of them were active in at least one assay; those are over-represented in the sample as a whole.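 For each line, cells grew in 96-well plates with the test compound present at a single concentration for 48 hours.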 Unmarked numbers belong to inactive results. The source made the active and inactive calls. How the source made its calls: active means growth percent below 10; inactive means the rest.

On to `COc1ccc(-c2[nH]c3ccccc3c2/C=C(\C#N)S(=O)(=O)c2ccccc2)cc1`, for which the growth with SK-MEL-2 melanoma was 76.5%; with EKVX NSCLC, 14.1%; in the assay with SN12C renal, 42.2%; in the assay with TK-10 renal it was 91.7%; with ACHN renal, 51%; in the assay with CAKI-1 renal, -14.3% (active). Besides, the growth with A498 renal is 2.31% (active); with CCRF-CEM leukemia it was 8.07% (active); with MOLT-4 leukemia, 6.08% (active); with SR leukemia, 1.93% (active); in the assay with OVCAR-8 ovarian, 44.4%; in the assay with OVCAR-5 ovarian, 32.2%. In addition, the growth is -14.3% (active) in the assay on OVCAR-4 ovarian; 29.2% in the assay with SK-OV-3 ovarian; 32.7% in the assay on IGROV1 ovarian; -35.7% (active) in the assay with OVCAR-3 ovarian; 23.8% in the assay with HS 578T breast.

In the case of `CCN(CC)CCNC(=O)c1c(C)[nH]c(/C=C2\C(=O)Nc3cc(NC(=O)NC(=O)c4ccc(OC)cc4F)ccc32)c1C`, the growth in the assay with SK-MEL-2 melanoma is 128%; with EKVX NSCLC it was 114%; with SN12C renal it was 97.3%; with UO-31 renal, 96.2%; with ACHN renal, 38.2%; in the assay on A498 renal, 77.6%. Further, the growth is 42.4% with CCRF-CEM leukemia; 38.2% with MOLT-4 leukemia; 10.6% with SR leukemia; 75.7% in the assay on RPMI-8226 leukemia; 34% with OVCAR-8 ovarian; 120% in the assay with OVCAR-5 ovarian. Also, the growth is 111% with OVCAR-4 ovarian; 129% in the assay with SK-OV-3 ovarian; 98.5% in the assay with IGROV1 ovarian; 111% in the assay on OVCAR-3 ovarian; 84.4% with HS 578T breast; 88.3% in the assay on NCI/ADR-RES ovarian.

Turning to `O=c1[nH]ccc2nc(N3CCC(O)CC3)nc(Nc3cccc(C(F)(F)F)c3)c12`, the growth is 25.2% in the assay with SK-MEL-2 melanoma; 83% in the assay on EKVX NSCLC; 61.4% in the assay on SN12C renal; 67.6% in the assay with TK-10 renal; 67.6% in the assay with ACHN renal; 38.6% with CAKI-1 renal. Also, the growth in the assay on A498 renal was 93.6%; in the assay with CCRF-CEM leukemia, 13%; with MOLT-4 leukemia, 1.19% (active); with RPMI-8226 leukemia, 62.6%; with OVCAR-8 ovarian it was 45.3%; in the assay with OVCAR-5 ovarian, 137%. The growth in the assay with OVCAR-4 ovarian is 91.4%; with SK-OV-3 ovarian it was 32.3%; in the assay with IGROV1 ovarian, 71.2%; in the assay on OVCAR-3 ovarian, 68.5%; in the assay with HS 578T breast it was 80.2%; with NCI/ADR-RES ovarian, 32.9%.

On to `CCc1ccc(C2=C/C(=C/c3ccc(Cl)cc3)C(=O)N2CCc2ccc(S(N)(=O)=O)cc2)cc1`, for which the growth was -12.5% (active) in the assay with SK-MEL-2 melanoma; 29.7% in the assay with EKVX NSCLC; 29% with SN12C renal; 16.5% with UO-31 renal; 14.9% in the assay on ACHN renal; 33.1% in the assay on A498 renal. The growth in the assay on CCRF-CEM leukemia was 15%; in the assay on MOLT-4 leukemia, -1.62% (active); with SR leukemia, 6.7% (active); in the assay on RPMI-8226 leukemia, 18.9%; with OVCAR-8 ovarian it was 21.5%; in the assay on OVCAR-5 ovarian, 47.2%. Also, the growth was 32.1% with OVCAR-4 ovarian; 46% in the assay with SK-OV-3 ovarian; 27.7% with IGROV1 ovarian; 23.6% in the assay with OVCAR-3 ovarian; 62.6% in the assay with HS 578T breast; 51.8% with NCI/ADR-RES ovarian.

On to `Nc1ncnc2c1c(-c1ccc(Oc3ccccc3)cc1)nn2C[C@H]1SSC[C@H]1O`, for which the growth was -75.1% (active) in the assay on SK-MEL-2 melanoma; 6.97% (active) in the assay on EKVX NSCLC; 20.7% in the assay with SN12C renal; -3.37% (active) in the assay with UO-31 renal; 10.3% in the assay with ACHN renal; 18.9% in the assay with A498 renal. Besides, the growth with CCRF-CEM leukemia is 11.1%; in the assay on MOLT-4 leukemia, -2.47% (active); with SR leukemia it was -40% (active); with RPMI-8226 leukemia, 42.8%; in the assay with OVCAR-8 ovarian it was 20.5%; with OVCAR-5 ovarian it was 64.1%. Further, the growth is 25.6% with OVCAR-4 ovarian; -20.8% (active) with SK-OV-3 ovarian; -26.5% (active) in the assay on IGROV1 ovarian; -9.53% (active) in the assay on OVCAR-3 ovarian; 21.6% in the assay with HS 578T breast; 22.4% in the assay on NCI/ADR-RES ovarian.
